From the supplement of paper PMC9694430

Assays:
Assay in all cases: thermal shift delta Tm vs DMSO control; higher = stronger stabilization (binding)
Conditions in all cases: 12.5 µM; protein concentration 2 µM
LOC_OS04G57630-cb004 = test system: LOC_OS04G57630-cb004
Outline: (§1)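 Rice kinase domain constructs, made in E. coli and purified, were placed in 96-well plates at 2 μM in 19.5 μl of 100 mM potassium phosphate pH 7.5, 150 mM NaCl, 10% glycerol and 5 × SYPRO Orange, with compound in DMSO. A temperature ramp from 25°C to 95°C at 0.05°C/s was used for differential scanning fluorimetry. The melting temperature shift is a triplicate mean compared with DMSO-only protein, derived from Boltzmann fits.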

LOC_OS05G07850-cb002 = test system: LOC_OS05G07850-cb002
Outline: as §1

LOC_OS05G28520-cb001 = test system: LOC_OS05G28520-cb001
Outline: as §1

LOC_OS05G30820-cb001 = test system: LOC_OS05G30820-cb001
Outline: as §1

LOC_OS05G43570-cb004 = test system: LOC_OS05G43570-cb004
Outline: as §1

LOC_OS06G16330-cb003 = test system: LOC_OS06G16330-cb003
LOC_OS06G16330-cb003, sequence (as listed by the source): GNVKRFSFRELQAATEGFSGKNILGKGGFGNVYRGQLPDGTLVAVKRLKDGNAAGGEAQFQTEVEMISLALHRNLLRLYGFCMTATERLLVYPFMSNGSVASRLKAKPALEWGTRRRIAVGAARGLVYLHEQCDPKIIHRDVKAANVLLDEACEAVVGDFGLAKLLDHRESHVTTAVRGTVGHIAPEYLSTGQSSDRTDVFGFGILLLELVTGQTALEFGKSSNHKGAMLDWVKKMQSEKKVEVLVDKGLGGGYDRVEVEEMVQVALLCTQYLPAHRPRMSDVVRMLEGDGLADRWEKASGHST
Outline: as §1

LOC_OS06G22820-cb001 = test system: T1, LOC_OS06G22820-cb001
T1 sequence (whole entry): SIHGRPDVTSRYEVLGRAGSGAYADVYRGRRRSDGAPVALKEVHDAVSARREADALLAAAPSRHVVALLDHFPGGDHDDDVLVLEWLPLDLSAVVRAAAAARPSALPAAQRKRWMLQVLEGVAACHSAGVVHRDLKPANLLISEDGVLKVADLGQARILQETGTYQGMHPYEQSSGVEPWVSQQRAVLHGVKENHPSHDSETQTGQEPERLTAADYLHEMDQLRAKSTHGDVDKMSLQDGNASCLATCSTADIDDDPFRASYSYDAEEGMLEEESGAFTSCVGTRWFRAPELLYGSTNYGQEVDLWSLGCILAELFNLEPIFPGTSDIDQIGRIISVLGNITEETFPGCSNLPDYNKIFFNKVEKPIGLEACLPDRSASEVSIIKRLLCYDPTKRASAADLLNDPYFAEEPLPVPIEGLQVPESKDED
Outline: as §1

LOC_OS07G06570-cb004 = test system: LOC_OS07G06570-cb004
Outline: as §1

LOC_OS07G07230-cb001 = test system: LOC_OS07G07230-cb001
Outline: as §1

LOC_OS05G16824-cb004 = test system: LOC_OS05G16824-cb004
Outline: as §1
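Also: purified Escherichia coli-expressed rice kinase domain construct.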

| SMILES | thermal shift delta Tm (LOC_OS04G57630-cb004) | thermal shift delta Tm (LOC_OS05G07850-cb002) | thermal shift delta Tm (LOC_OS05G28520-cb001) | thermal shift delta Tm (LOC_OS05G30820-cb001) | thermal shift delta Tm (LOC_OS05G43570-cb004) | thermal shift delta Tm (LOC_OS06G16330-cb003) | thermal shift delta Tm (LOC_OS06G22820-cb001) | thermal shift delta Tm (LOC_OS07G06570-cb004) | thermal shift delta Tm (LOC_OS07G07230-cb001) | thermal shift delta Tm (LOC_OS05G16824-cb004) |
| --- | --- | --- | --- | --- | --- | --- | --- | --- | --- | --- |
| CCC[C@H](NC(=O)/C(C#N)=C/c1cccc(Br)n1)c1ccccc1 [Degrasyn (WP1130)] | -2.22 °C | -0.67 °C | -0.84 °C | 0.52 °C | -0.8 °C | -2.97 °C | 0.49 °C | -0.53 °C | 0.24 °C | – |
| CNC(=O)c1cc(Oc2ccc(NC(=O)Nc3cc(C(C)(C)C)nn3-c3ccc4ncccc4c3)c(F)c2)ccn1 [Rebastinib (DCC-2036)] | 10.4 °C | 14.3 °C | 0.81 °C | 1.05 °C | 0.62 °C | 10 °C | 0.59 °C | 0.44 °C | -0.15 °C | 0.76 °C |
| CN(C)C[C@@H]1CCn2cc(c3ccccc32)C2=C(C(=O)NC2=O)c2cn(c3ccccc23)CCO1 | -0.32 °C | 5.79 °C | 0.65 °C | 0.63 °C | 0.63 °C | 0.27 °C | 0.46 °C | 2.56 °C | 0.33 °C | 2.45 °C |
| CCCCCCCCCCCCCCCCn1cc[n+](Cc2ccccc2)c1C | -3.77 °C | 0.19 °C | -2.62 °C | -1.41 °C | -3.26 °C | -4.53 °C | -0.65 °C | -1.18 °C | -0.82 °C | – |
| CN(c1ccccc1CNc1nc(Nc2ccc3c(c2)CC(=O)N3)ncc1C(F)(F)F)S(C)(=O)=O | 3.74 °C | 11.3 °C | 2.32 °C | 4 °C | 0.97 °C | 7.19 °C | -0.04 °C | 1.23 °C | 0.27 °C | 11.6 °C |
| Oc1ccc(-c2nc(-c3ccc(F)cc3)c(-c3ccncc3)[nH]2)cc1 | 0.57 °C | 1.26 °C | 1.33 °C | 0.88 °C | 1.13 °C | 0.09 °C | 0.97 °C | 1.08 °C | 0.48 °C | – |
| CCCCCCCCCCCCCCCCCCOP(=O)([O-])OC1CC[N+](C)(C)CC1 [Perifosine (KRX-0401)] | -0.56 °C | -0.07 °C | -1.23 °C | -0.15 °C | -0.61 °C | – | 0.39 °C | -2.82 °C | -2.65 °C | – |
| Cc1[nH]c(/C=C2\C(=O)Nc3ccccc32)c(C)c1CCC(=O)O [Orantinib (TSU-68, SU6668)] | 0.84 °C | 9.92 °C | 0.62 °C | 1.03 °C | 0.68 °C | – | 0.6 °C | 1.28 °C | 0.28 °C | 0 °C |
| C[C@@H]1CN(C(=O)c2ccc(NC(=O)c3cc(O[C@H](C)c4c(Cl)ccc(F)c4Cl)c(N)nn3)cc2)C[C@H](C)N1 [Ensartinib (X-396)] | 4.75 °C | 7.81 °C | 0.56 °C | 0.45 °C | 0.3 °C | 13.8 °C | 0.22 °C | 0.36 °C | 0.35 °C | 5.94 °C |
| C=CCc1ccc(O)c(-c2ccc(O)c(CC=C)c2)c1 [Honokiol] | 0.34 °C | 0.49 °C | 0.24 °C | 0.69 °C | 0.62 °C | 0.47 °C | 0.7 °C | 0.49 °C | -0.78 °C | 1.45 °C |
